This is an account of results in PubChem BioAssay (NCATS).

The target of experiment [1] is Mitogen-activated protein kinase 10 (Mus musculus) (UniProt Q61831). The experiment in a line: JNK3 AlphaScreen Assay (AID 530; active = well fitted curve in either direction with a large enough effect, not every such curve was filed as active;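 also: kinase came from lysate of stimulated human HepG2 cells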; also: potency is read from the fitted curve at half-maximal effect). The conditions noted are these: JNK3 lysate, c-Jun phosphorylation; series mostly up to 57.1 µM. Summed up:
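Room-temperature AlphaScreen kinase assay; pre-activated HepG2 lysate as JNK3 source, biotin-GST-cJun(1-79) substrate, 10 uM ATP, compound 15 min preincubation.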

Experiment [2] addresses Estrogen receptor (Homo sapiens) (UniProt P03372). The experiment in a line: qHTS assay for small molecule antagonists of estrogen receptor alpha signaling (AID 588513; active = well fitted curve in the direction sought with a large enough effect in the signal ratio, with a control signal flat, not every such curve was filed as active; the % refers to the signal ratio; also: % is scaled to controls: 0 for no effect and ±100 for the full control effect). The conditions noted are these: ER-alpha-UAS-bla HEK293, beta-lactamase ratio, antagonist mode; series mostly up to 76.9 µM. The procedure, abridged: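 Beta-lactamase reporter, antagonist mode, HEK 293 GripTite cells; 0.5nM E2 stimulus, 18 h, 37 C; CCF4 dye 2 h RT; fluorescence. IC50 and efficacy from Hill fits, normalized to E2 and DMSO.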

Experiment [3] has the same target. The experiment in a line: qHTS assay for small molecule agonists of estrogen receptor alpha signaling (AID 588514; calls by dose curve;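 also: 0% = vehicle only and 100% = reference agonist; nearly all actives have a fitted effect of over 70% in size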). The conditions noted are these: ER-alpha-UAS-bla HEK293, beta-lactamase ratio, 18 h; series mostly up to 76.8 µM. The procedure, abridged: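 ER-alpha-UAS-bla GripTite HEK 293 cells in medium with 2% charcoal/dextran-treated FBS were treated with compound titrations at 37 C for 18 hrs; beta-lactamase reporter read by CCF4 fluorescence after 2 hrs at RT.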

Experiment [4] in a line: qHTS assay for small molecule antagonists of peroxisome proliferator-activated receptor delta signaling (AID 588535; active = well fitted inhibition curve with a large enough effect in the signal ratio, with a control signal flat, not every such curve was filed as active; the % refers to the signal ratio;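 as to max response: cells co-treated with a PPAR-delta agonist as stimulator during compound exposure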). The conditions noted are these: HEK293T PPARd-UAS-bla, beta-lactamase FRET ratio, 18 h; 460 nm channel. Summed up: (§1)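 Cell-based beta-lactamase assay in antagonist mode: 4000 HEK293T PPAR-delta-UAS-bla cells per well, 5 hr preincubation then 18 hr compound incubation at 37 C. IC50 obtained by Hill equation fitting.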
(qHTS replaces the single test concentration by a dilution series.)

Experiment [5] has as its target Peroxisome proliferator-activated receptor delta (Homo sapiens) (UniProt Q03181). Described as above. The conditions noted are these: HEK293T PPARd-UAS-bla, beta-lactamase FRET ratio, 18 h; series mostly up to 76.7 µM. Summed up:
as §1

The nature of experiment [6]: qHTS assay for small molecule disruptors of the mitochondrial membrane potential - 1 hr assay (AID 651754; calls by dose curve; also: % is scaled to controls: 0 for no effect and ±100 for the full control effect; nearly all actives have a fitted effect of over 35% in size). The conditions noted are these: series mostly up to 92.2 µM. Summed up:
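HepG2 cells, attached overnight at 37C, were exposed to compound or DMSO vehicle for 1 hr at 37C, 5% CO2, then stained with Mito-MPS dye for 30 min. Red aggregate versus green monomer fluorescence reports membrane potential.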

Experiment [7] deals with Tumor necrosis factor (Homo sapiens) (UniProt P01375). In words: qHTS assay to identify small molecules that stimulate Tumor Necrosis Factor-alpha (TNF-alpha) secretion (AID 651757; active = well fitted curve in the direction sought with a large enough effect in the signal ratio; the % refers to the signal ratio; also: 0% is about no effect). The conditions noted are these: Human cells, HTRF 665/615 ratio; series mostly up to 92.2 µM. The procedure, abridged: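 THP-1 cells were exposed to compounds for 17 hrs at 37 C, after which secreted TNF-alpha was measured by homogeneous HTRF (TR-FRET) using cryptate- and XL665-labeled anti-TNF-alpha antibodies, read after 3 hr at room temperature.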

A short description of experiment [8]: qHTS assay for environmental chemicals that activate the Aryl hydrocarbon Receptor (AhR) signaling pathway (AID 651777). Also: % of control where 0% means no effect; nearly all actives have a fitted effect of over 15% in size. The conditions noted are these: 1A2-DRE human hepatoma cells, luciferase, 24 h; activation: stronger effect = higher value. The procedure, abridged:
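1A2-DRE human hepatoma reporter line; 1,200 cells/well; cmpd or DMSO 24 h, 37 C/5% CO2; One-Glo 30 min RT; luciferase lum.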

For experiment [9], the target named is Nuclear receptor ROR-gamma (Homo sapiens) (UniProt P51449). The experiment in a line: qHTS assay for small molecule antagonists of the retinoid-related orphan receptor gamma (ROR-gamma) signaling pathway (AID 651802). Also: % is scaled to controls: 0 for no effect and ±100 for the full control effect; nearly all actives have a fitted effect of over 60% in size. The conditions noted are these: ROR-gamma antagonist cell reporter assay; series mostly up to 92.2 µM. The procedure, abridged: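 CHO cells carrying TET-inducible ROR-gamma and an ROR response element–luciferase reporter were exposed to compound, then induced with doxycycline. After 16hr at 37C, luminescence was read; lower signal indicates antagonism.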

Experiment [10] can be described thus: qHTS assay for small molecule activators of the human pregnane X receptor (PXR) signaling pathway (AID 720659; call rule not given here; also: 0% is about no effect). The conditions noted are these: DPX-2 HepG2 CYP3A4-luciferase, 24 h; series mostly up to 92.3 µM.
Experiment [11] has as its target Cytochrome P450 3A4 (Homo sapiens) (UniProt P08684). In words: qHTS Assay for Inhibitors and Substrates of Cytochrome P450 3A4 (AID 884). Also: nearly all actives have a fitted effect of over 50% in size. Also: potency is read from the fitted curve at half-maximal effect. The conditions noted are these: recombinant CYP3A4, Luciferin-PPXE luminescence; series mostly up to 57.1 µM. The procedure, abridged: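 20 nM human CYP3A4 with 25 uM Luciferin-PPXE (at KM) in 200 mM KPO4, preincubated 10 min with compound; NADPH regeneration started a 60 min RT reaction. Luciferin detected by luminescence, normalized to 57 uM ketoconazole as full inhibition.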

Experiment [12] can be described thus: MultiTox-Fluor Cytotoxicity Assay - LYMP1-001 - Live Cells (AID 947).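 Also: 0% = DMSO only and full inhibition = tetraoctylammonium bromide control.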 The conditions noted are these: LYMP1-001 lymphoblastoid cells, live-cell protease fluorescence viability; series mostly up to 92.2 µM.
Experiment [13] addresses Androgen receptor (Homo sapiens) (UniProt P10275). In words: qHTS assay for small molecule agonists of androgen receptor signaling (AID 588515; active = well fitted curve in the direction sought with a large enough effect in the signal ratio, with a control signal flat; the % refers to the signal ratio; also: % is scaled to controls: 0 for no effect and ±100 for the full control effect). The conditions noted are these: AR-UAS-bla HEK293, beta-lactamase ratio, agonist 16 h; stronger effect = higher value. Summed up: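 EC50 and efficacy came from Hill fits of titrations (up to 92 uM) normalized to 30 nM R1881 as 100% and DMSO as 0%. Compound exposure was 16 h at 37 C on AR-UAS-bla HEK293 cells, with a 405/460/530 nm CCF4 fluorescence read.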

The target is the same in experiment [14]. In words: qHTS assay for small molecule antagonists of androgen receptor signaling (AID 588516; active = well fitted curve in the direction sought with a large enough effect in the signal ratio, with a control signal flat, not every such curve was filed as active; the % refers to the signal ratio; also: % is scaled to controls: 0 for no effect and ±100 for the full control effect). The conditions noted are these: AR-UAS-bla HEK293, beta-lactamase ratio, antagonist mode, 16 h; series mostly up to 76.8 µM. Summed up:
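HEK293 AR-UAS-bla cells, 10% dialyzed FBS medium; cpd titration + R1881 10 nM final, 16 h 37 C; CCF4 2 h RT; FRET ratio; IC50/efficacy via Hill fit.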

The nature of experiment [15]: qHTS assay for small molecule agonists of the antioxidant response element (ARE) signaling pathway (AID 651741; active = well fitted activation curve with a large enough effect in the signal ratio; the % refers to the signal ratio; also: % of control where 0% means no effect). The conditions noted are these: HepG2 ARE-bla reporter, beta-lactamase FRET ratio, 16 h; series mostly up to 96 µM. The procedure, abridged: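 Seeding 2,000 ARE-bla HepG2 cells per well preceded a 5 h incubation at 37 C/5% CO2 and a 16 h compound exposure at 37 C. Beta-lactamase reporter activity was then quantified by fluorescence after 2 h with LiveBLAzer B/G FRET substrate.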

A short description of experiment [16]: Cell Viability - BJ (AID 421; calls by dose curve;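 also: potency is read from the fitted curve at half-maximal effect; cells exposed to compound for 40 hours at 37 °C before readout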). The conditions noted are these: BJ fibroblast viability, qHTS. Summed up: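 Cytotoxicity in human BJ foreskin fibroblasts is scored as loss of cellular ATP after a 40-hour exposure, measured by luciferase luminescence. Controls are DMSO and 100 uM tamoxifen.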
Experiment [17] in a line: Cell Viability - MRC5 (AID 434; calls by dose curve;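 also: potency is read from the fitted curve at half-maximal effect; cells exposed to compound for 40 hours at 37 °C; potency reflects cytotoxicity seen as loss of intracellular ATP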). The conditions noted are these: MRC5 lung fibroblast viability, qHTS. The procedure, abridged: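 qHTS cytotoxicity in human lung fibroblast MRC5 cells; 40 hr treatment, 37 °C; cellular ATP by luciferase luminescence; DMSO = 0%, 100 uM tamoxifen = 100% inhibition; Hill-fit AC50.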
Experiment [18] is described as follows: Cell Viability - LYMP1-002 - Assay at 24 hr (AID 993). Also: % is scaled to controls: 0 for no effect and ±100 for the full control effect. The conditions noted are these: LYMP1-002 lymphoblastoid cells viability; series mostly up to 92.2 µM. The procedure, abridged: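 Human lymphoblastoid LYMP1-002 cells, 2500/well in complete medium, were treated with compounds for 24 h at 37 C; intracellular ATP was read by CellTiter-Glo luminescence. AC50 values came from Hill-equation fits of qHTS concentration-response data.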

Experiment [19] addresses Bile acid receptor (Homo sapiens) (UniProt Q96RI1). The experiment in a line: qHTS assay for small molecule antagonists of farnesoid X receptor signaling (AID 588526; calls by dose curve; also: % is scaled to controls: 0 for no effect and ±100 for the full control effect). The conditions noted are these: HEK293T FXR-UAS-bla, beta-lactamase ratio, antagonist mode; series mostly up to 76.7 µM. The procedure, abridged: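 Beta-lactamase reporter antagonist mode: HEK293T FXR-UAS-bla cells, titrated compound, CDCA stimulation, 16 h 37 C, CCF4 dye 2 h RT. Data normalized to CDCA 50 uM and DMSO; Hill-fit IC50.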

Experiment [20] in a line: Cellular Toxicity (caspase-3) N2a (AID 665).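 Also: compound exposure lasted 16 h at 37 °C before readout.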 The conditions noted are these: N2a cells, luminescence, normalized: DMSO 0%, 10 µM staurosporine 100%; series mostly up to 92.2 µM. Summed up:
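Mouse N2a neuroblastoma cells (1500/well) were treated with compounds for 16 h at 37 °C, then caspase-3/7 activity was read by Caspase-Glo luminescence after 1 h at room temperature. Data were normalized to DMSO and 10 uM staurosporine; AC50 from Hill fits.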

Values joined by “and” are separate entries in the source; they are usually repeats but may differ in a detail not shown here. Equal entries are not always repeated. Results filed as inconclusive are left out. Active and inactive are the calls of the source. Unless noted, calls follow the shape of the dose curve; as a rule, active = well fitted curve in the direction sought with a large enough effect; inconclusive = small, poorly fitted or top-dose-only effect, or another doubt; inactive = no such curve, though single readings can be large; an effect the other way counts as inactive or inconclusive. Some results are limits rather than exact numbers.

Estrogen receptor (Homo sapiens), sequence (P03372 whole entry, looked up): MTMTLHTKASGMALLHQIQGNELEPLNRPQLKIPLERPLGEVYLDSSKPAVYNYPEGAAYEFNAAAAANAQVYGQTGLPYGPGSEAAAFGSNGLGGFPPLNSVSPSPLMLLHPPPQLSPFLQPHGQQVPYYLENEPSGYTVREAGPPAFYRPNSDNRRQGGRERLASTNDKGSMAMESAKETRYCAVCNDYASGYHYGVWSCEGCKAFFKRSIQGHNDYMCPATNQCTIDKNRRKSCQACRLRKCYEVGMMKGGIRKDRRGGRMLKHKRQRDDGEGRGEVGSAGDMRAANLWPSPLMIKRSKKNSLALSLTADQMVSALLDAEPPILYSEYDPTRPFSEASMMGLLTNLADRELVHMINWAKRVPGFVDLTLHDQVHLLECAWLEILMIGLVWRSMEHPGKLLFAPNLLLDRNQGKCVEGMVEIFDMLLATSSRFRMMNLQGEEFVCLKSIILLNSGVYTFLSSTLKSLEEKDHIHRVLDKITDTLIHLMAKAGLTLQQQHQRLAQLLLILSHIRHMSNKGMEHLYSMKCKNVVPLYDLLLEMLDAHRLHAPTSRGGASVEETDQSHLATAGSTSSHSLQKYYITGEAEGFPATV
Bile acid receptor (Homo sapiens), sequence (Q96RI1 whole entry, looked up): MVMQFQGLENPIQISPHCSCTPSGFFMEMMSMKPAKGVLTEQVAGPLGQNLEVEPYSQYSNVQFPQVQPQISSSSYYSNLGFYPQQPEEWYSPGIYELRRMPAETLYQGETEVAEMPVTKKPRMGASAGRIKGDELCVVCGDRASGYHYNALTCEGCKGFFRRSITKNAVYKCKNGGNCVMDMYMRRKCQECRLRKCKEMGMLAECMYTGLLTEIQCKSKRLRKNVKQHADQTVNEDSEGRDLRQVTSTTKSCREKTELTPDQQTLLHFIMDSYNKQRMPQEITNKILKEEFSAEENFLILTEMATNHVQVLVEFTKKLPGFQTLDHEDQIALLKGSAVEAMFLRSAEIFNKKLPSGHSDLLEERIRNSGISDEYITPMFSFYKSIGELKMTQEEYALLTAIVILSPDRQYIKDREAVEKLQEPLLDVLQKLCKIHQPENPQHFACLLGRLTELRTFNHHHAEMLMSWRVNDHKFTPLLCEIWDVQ
Androgen receptor (Homo sapiens), sequence (P10275 whole entry, looked up): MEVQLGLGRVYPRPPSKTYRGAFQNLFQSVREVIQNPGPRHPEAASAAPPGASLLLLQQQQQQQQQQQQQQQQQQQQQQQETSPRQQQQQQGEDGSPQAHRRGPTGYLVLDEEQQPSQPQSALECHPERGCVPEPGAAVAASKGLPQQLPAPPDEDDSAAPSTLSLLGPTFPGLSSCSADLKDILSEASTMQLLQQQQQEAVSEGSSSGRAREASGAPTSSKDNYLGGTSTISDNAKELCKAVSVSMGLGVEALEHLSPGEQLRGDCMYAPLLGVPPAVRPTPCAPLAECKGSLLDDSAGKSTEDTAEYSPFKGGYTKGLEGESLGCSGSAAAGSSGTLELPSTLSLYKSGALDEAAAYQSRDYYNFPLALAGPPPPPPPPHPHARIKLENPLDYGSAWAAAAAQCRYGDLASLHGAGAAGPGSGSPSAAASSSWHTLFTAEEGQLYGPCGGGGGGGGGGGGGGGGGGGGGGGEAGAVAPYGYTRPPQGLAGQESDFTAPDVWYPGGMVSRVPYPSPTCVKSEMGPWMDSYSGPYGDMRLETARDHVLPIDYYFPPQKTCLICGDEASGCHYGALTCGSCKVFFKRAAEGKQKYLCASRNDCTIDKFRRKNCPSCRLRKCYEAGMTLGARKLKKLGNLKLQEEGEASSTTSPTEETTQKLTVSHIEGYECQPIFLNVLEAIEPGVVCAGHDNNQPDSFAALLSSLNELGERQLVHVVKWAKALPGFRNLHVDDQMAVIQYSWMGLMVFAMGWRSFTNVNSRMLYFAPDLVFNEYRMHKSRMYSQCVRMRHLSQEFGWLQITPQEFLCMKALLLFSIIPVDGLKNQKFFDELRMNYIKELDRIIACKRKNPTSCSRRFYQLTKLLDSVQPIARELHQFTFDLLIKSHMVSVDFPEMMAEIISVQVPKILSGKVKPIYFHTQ
Cytochrome P450 3A4 (Homo sapiens), sequence (P08684 whole entry, looked up): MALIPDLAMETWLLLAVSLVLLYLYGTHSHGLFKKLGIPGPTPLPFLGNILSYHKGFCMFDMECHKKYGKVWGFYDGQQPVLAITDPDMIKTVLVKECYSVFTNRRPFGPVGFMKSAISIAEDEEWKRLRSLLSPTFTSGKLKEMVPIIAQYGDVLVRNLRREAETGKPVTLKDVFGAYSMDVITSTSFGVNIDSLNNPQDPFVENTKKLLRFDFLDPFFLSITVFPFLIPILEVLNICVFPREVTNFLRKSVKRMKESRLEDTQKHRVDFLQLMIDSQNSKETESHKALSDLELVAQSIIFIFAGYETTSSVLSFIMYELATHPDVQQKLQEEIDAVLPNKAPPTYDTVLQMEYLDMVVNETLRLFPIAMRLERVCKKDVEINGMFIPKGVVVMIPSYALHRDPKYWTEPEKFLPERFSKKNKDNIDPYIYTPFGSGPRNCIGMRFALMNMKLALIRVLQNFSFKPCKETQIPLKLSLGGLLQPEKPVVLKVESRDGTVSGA
Tumor necrosis factor (Homo sapiens), sequence (P01375 whole entry, looked up): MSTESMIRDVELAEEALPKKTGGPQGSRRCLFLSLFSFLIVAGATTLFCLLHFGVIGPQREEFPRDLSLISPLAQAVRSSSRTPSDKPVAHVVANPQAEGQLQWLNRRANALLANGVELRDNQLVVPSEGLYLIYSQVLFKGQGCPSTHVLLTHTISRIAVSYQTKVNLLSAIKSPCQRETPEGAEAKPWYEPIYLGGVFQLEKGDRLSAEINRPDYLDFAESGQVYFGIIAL
Peroxisome proliferator-activated receptor delta (Homo sapiens), sequence (Q03181 whole entry, looked up): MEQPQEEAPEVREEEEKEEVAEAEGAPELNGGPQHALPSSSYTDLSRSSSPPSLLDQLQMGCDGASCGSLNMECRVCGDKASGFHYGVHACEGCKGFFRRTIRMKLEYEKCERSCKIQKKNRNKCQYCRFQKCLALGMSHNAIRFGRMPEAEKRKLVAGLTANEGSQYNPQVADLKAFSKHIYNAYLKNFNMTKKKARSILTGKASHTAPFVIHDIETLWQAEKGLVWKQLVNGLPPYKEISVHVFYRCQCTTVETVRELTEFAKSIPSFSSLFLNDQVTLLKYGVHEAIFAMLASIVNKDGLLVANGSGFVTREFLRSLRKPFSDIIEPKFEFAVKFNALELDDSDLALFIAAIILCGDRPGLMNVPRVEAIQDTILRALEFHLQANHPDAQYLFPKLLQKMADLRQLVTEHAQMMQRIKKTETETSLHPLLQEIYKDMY
Nuclear receptor ROR-gamma (Homo sapiens), sequence (P51449 whole entry, looked up): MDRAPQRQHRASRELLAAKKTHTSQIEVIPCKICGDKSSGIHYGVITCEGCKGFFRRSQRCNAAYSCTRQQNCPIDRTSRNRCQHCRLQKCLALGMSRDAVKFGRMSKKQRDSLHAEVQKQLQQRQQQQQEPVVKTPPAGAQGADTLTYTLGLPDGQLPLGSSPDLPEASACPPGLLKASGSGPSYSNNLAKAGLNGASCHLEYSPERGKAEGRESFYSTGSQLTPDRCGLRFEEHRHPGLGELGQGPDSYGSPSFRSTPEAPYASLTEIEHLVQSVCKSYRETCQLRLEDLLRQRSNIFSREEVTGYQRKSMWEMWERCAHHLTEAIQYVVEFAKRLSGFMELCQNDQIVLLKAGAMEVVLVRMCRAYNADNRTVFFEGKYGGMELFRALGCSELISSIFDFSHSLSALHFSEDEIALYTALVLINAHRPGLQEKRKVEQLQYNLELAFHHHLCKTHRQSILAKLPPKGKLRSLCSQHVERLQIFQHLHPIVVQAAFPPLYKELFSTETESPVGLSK

As to `c1ccc2scnc2c1`, the Potency entry in experiment [1], in [2], in [3], in experiment [5], in experiment [6] and in experiment [9] was “inactive” each time. Also, the max response in [4] came out at 3.24%. Also, the outcome in experiment [7] and in [10] was inactive. Further, the activation in experiment [8] was -0.642% (inactive).
In the case of `O=C(O)c1ccccc1C(c1ccc(O)cc1)c1ccc(O)cc1`, the Potency result in [1], in experiment [11], in [12], in experiment [2], in experiment [3] and in experiment [5] was “inactive” each time. For the same compound, the Potency entry in [15] and in experiment [9] was “inactive” each time. Besides, in experiment [13], the activation is 7.12% (inactive) and 7.97% (inactive). Also, the outcome in experiment [14] and in experiment [7] was inactive. In addition, the max response in experiment [4] was 8.38% and 8.06%.
Regarding `O[C@@H]([C@H](O)[C@@H](O)CBr)[C@@H](O)CBr`, the Potency in experiment [16] and in [17] was > 92 µM (inactive) throughout. Besides, the Potency result in experiment [1], in experiment [11], in experiment [12], in experiment [18], in experiment [2] and in [3] was “inactive” in each case. For the same compound, the Potency result in [9] was “inactive”. In addition, the result in experiment [7] and in experiment [10] was inactive.
Take `O=S(=O)(O)c1ccccc1`: the Potency result in [11], in experiment [12], in experiment [5], in [15], in [6] and in [9] was “inactive” throughout. Besides, the outcome in experiment [19], in [7] and in experiment [10] was inactive. The max response in experiment [4] turned out to be 1.28%. Besides, in experiment [8], the activation was -0.565% (inactive).
With `O=c1cc(-c2cccc(O)c2)oc2c(O)c(O)ccc12`, the Potency was 7.94 µM (active) in [1] and 15.8 µM (active) in experiment [11].
`O=C1CCc2ccccc2O1`: the Potency in [17] is > 92 µM (inactive). Also, the compound was classed as inactive in [20], in experiment [7] and in [10]. Moreover, the Potency result in [11], in [12], in [2] and in [6] was “inactive” throughout. For the same compound, the activation in experiment [8] was 0.95% (inactive).
As for `CC1(C)S[C@@H]2[C@H](NC(=O)COc3ccccc3)C(=O)N2[C@H]1C(=O)O`, the max response in experiment [4] was determined as 39.2%. Further, the Potency result in experiment [5] is “inactive”. Moreover, the compound was called inactive in experiment [10].
`Cc1c(N=C=O)cccc1N=C=O`: the Potency in experiment [16] is > 92 µM (inactive). For the same compound, the Potency result in experiment [1], in experiment [12], in [2], in [3], in experiment [15] and in experiment [9] was “inactive” throughout. The activation in [13] was -8.11% (inactive) and -0.971% (inactive); in experiment [8], 3.08% (inactive) and 0.198% (inactive). In addition, the outcome in [14], in [7] and in experiment [10] was inactive.
Regarding `CCCCC(CC)CN` (stereo unspecified), the Potency in experiment [16] and in experiment [17] was > 92 µM (inactive) each time. Moreover, the Potency entry in [1], in experiment [11], in experiment [12], in experiment [18], in experiment [2] and in [3] was “inactive” throughout. In addition, the Potency result in experiment [5], in experiment [15], in experiment [6] and in [9] was “inactive” in each case. Besides, the activation in experiment [13] was 5.31% (inactive) and -4.67% (inactive). Besides, the outcome in experiment [14], in experiment [7] and in experiment [10] was inactive. Also, the max response in experiment [4] is -11.9% and 2.89%.
Consider `c1ccc2c(c1)c1cccc3ccc4cccc2c4c31`, for which, in [17], the Potency was > 92 µM (inactive). In addition, the Potency result in [1], in [11], in experiment [12], in experiment [2], in experiment [3] and in experiment [5] was “inactive” throughout. In addition, the Potency result in experiment [6] and in experiment [9] was “inactive” throughout. Also, the compound was called inactive in [20], in experiment [14], in experiment [19] and in experiment [10]. Further, the max response in experiment [4] is 25.2% and 42.4%.
